Results on 34 molecules are retold here after PubChem BioAssay (NCATS).

The nature of one test: qHTS drug screen for cell cycle checkpoint inhibitors in PARPi-resistant BRCA-mutant ovarian cancer cell lines. (AID 1963452). The note with it: PEO1/OlaR viability, CellTiter-Glo luminescence, 96 h; measured here: PEO1 parental Z-AUC; stronger effect = lower value. A digest of the protocol: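 PEO1, PEO4 and PEO1/OlaR ovarian cancer cells, 600 per well, exposed 96 h at 37C to a dilution series. Viability read by CellTiter-Glo luminescence, normalized to DMSO and empty wells; activity summarized as Z-AUC.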
Consider `CC1=C(C(=O)Nc2cc3cn[nH]c3cc2F)C(c2ccc(C(F)(F)F)cc2)CC(=O)N1` (stereo not given), for which the Z-AUC was -0.272.

`N[C@@H](CC(=O)N1CCn2c(nnc2C(F)(F)F)C1)Cc1cc(F)c(F)cc1F`: the Z-AUC was found to be 0.734.

As to `NCC1CCC(C(=O)O)CC1` (stereo not given), the Z-AUC is -0.68.

Regarding `C#CCN(C)CC1=Cc2ccccc2Oc2ccccc21`, the Z-AUC was -0.493.

As to `CCN1CCN(c2ccc(Nc3cc(N(C)C(=O)Nc4c(Cl)c(OC)cc(OC)c4Cl)ncn3)cc2)CC1`, the Z-AUC was -0.00584.

Regarding `CCC(c1ccc(O)cc1)C(CC)c1ccc(O)cc1` (stereo not given), the Z-AUC is -0.74.

In the case of `COc1ccc2nc3cc(Cl)ccc3c(Nc3cc(CN4CCCC4)c(O)c(CN4CCCC4)c3)c2n1`, the Z-AUC is 0.591.

As for `COc1ccc(-c2oc3c(CC=C(C)C)c(O)cc(O)c3c(=O)c2O)cc1`, the Z-AUC was 0.584.

For `CCCCOCCOc1nc(-c2ccc(C(=O)O)c(F)c2)sc1C`, the Z-AUC came to 0.866.

For the molecule `Cc1ccccc1C(C(=O)NC1CCCCC1)N(C(=O)CNc1ccc(C#N)cc1)c1cccc(F)c1` (stereo not given), the Z-AUC was found to be 0.0819.

In the case of `Cc1csc(-c2nnc(Nc3ccc(Oc4ncccc4-c4ccnc(N)n4)cc3)c3ccccc23)c1`, the Z-AUC was -0.785.

As for `CCN(CCO)CCCOc1ccc2c(Nc3cc(CC(=O)Nc4cccc(F)c4)[nH]n3)ncnc2c1`, the Z-AUC was -0.629.

Turning to `Cc1cc(OCCCS(C)(=O)=O)cc(C)c1-c1cccc(COc2ccc3c(c2)OC[C@H]3CC(=O)O)c1`, the Z-AUC came out at 0.128.

`Cc1nn(Cc2ccccc2Cl)c(C)c1CN(C)CC(O)COc1ccc(Cl)cc1` (stereo not given): the Z-AUC stood at 0.673.

`COc1nccc(-c2c(-c3ccc(F)cc3)ncn2C2CCC(O)CC2)n1` (stereo not given): the Z-AUC is 1.27.

On to `Cc1cc2c(cc1C1(c3ccc(C(=O)O)cn3)CC1)C(C)(C)CCC2(C)C`, for which the Z-AUC stood at 0.647.

As for `CN(C)c1ccc(-c2nc3ncc(Cl)c(N4CCN(CC(=O)Nc5nccs5)CC4)c3[nH]2)cc1`, the Z-AUC is -1.25.

Consider `CCOC(=O)N1c2ccc(C(F)(F)F)cc2[C@@H](N(Cc2cc(C(F)(F)F)cc(C(F)(F)F)c2)C(=O)OC)C[C@H]1CC`, for which the Z-AUC is 0.195.

For the molecule `Cc1cnc(CNC(=O)c2c(=O)c3ccc(N4CCCN(C)CC4)nc3n3c2sc2ccccc23)cn1`, the Z-AUC is -0.603.

Regarding `CCCCC(F)(F)[C@@]1(O)CC[C@H]2[C@H](CC(=O)[C@@H]2CCCCCCC(=O)O)O1`, the Z-AUC worked out at 0.401.

With `COC(=O)N1CCN(Cc2cccc(NC(=O)Nc3ccc(C)nc3)c2F)CC1`, the Z-AUC is -0.204.

Still in this test, the particulars now being: PEO1/OlaR viability, CellTiter-Glo luminescence, 96 h; measured here: PEO4 Z-AUC; stronger effect = lower value.
On to `C[C@H](c1ccc(F)cc1CCCC(=O)O)N(c1cc(F)ccc1F)S(=O)(=O)c1ccc(Cl)cc1`, for which the Z-AUC was -0.797.

Regarding `Cc1cn([C@@H]2C[C@@H](O)[C@H](CO)O2)c(=O)[nH]c1=O`, the Z-AUC came out at 0.771.

`CCOC(=O)[C@@H](N)CCC(=O)N[C@@H](CSCc1ccccc1)C(=O)N[C@@H](C(=O)OCC)c1ccccc1`: the Z-AUC turned out to be 1.07.

`CC(C)C[C@@H](N)[C@H](O)C(=O)N[C@H](C(=O)N[C@H](C(=O)N[C@@H](CC(=O)O)C(=O)O)C(C)C)C(C)C`: the Z-AUC is -0.277.

For the molecule `CC[C@H](C=C[C@@H](C)[C@H]1CC[C@H]2[C@@H]3CC=C4C[C@@H](O)CC[C@]4(C)[C@@H]3CC[C@]12C)C(C)C`, the Z-AUC is 1.84.

With `CN1CCN(c2cccc(Nc3nc4c(-c5ccc(S(C)(=O)=O)cc5)cccn4n3)c2)CC1`, the Z-AUC came out at 0.131.

Consider `CN1CCC(COc2cnc(-c3cccc(Cn4nc(-c5cccc(C#N)c5)ccc4=O)c3)nc2)CC1`, for which the Z-AUC was -0.442.

Take `O=S(=O)(O)c1ccc2cc(N=Nc3cc(S(=O)(=O)O)c4cccnc4c3O)ccc2c1`: the Z-AUC was determined as 0.158.

In the case of `Cc1nc2c([nH]1)CCN(C(=O)c1ccc(NC(=O)c3ccccc3-c3ccccc3)cc1)c1ccccc1-2`, the Z-AUC was determined as 0.851.

Turning to `CCc1cc(-c2n[nH]c(C)c2-c2ccc3c(c2)OCCO3)c(O)cc1O`, the Z-AUC was found to be 0.316.

In the case of `COc1nc(C)cnc1NS(=O)(=O)c1cccnc1-c1ccc(-c2nnco2)cc1`, the Z-AUC worked out at 1.16.

Regarding `C[C@@]1(C(=O)Nc2ccc(F)nc2)CCCN1c1nc(Nc2cc(C3CC3)[nH]n2)c2cccn2n1`, the Z-AUC was -0.135.

`Cc1ccc(NC(=O)c2ccc(CN3CCN(C)CC3)cc2)cc1Nc1nc(-c2cccnc2)cs1`: the Z-AUC is -0.741.

Regarding `CC1=C(C(=O)Nc2cc3cn[nH]c3cc2F)C(c2ccc(C(F)(F)F)cc2)CC(=O)N1` (stereo not given), the Z-AUC is -0.273.

For the molecule `N[C@@H](CC(=O)N1CCn2c(nnc2C(F)(F)F)C1)Cc1cc(F)c(F)cc1F`, the Z-AUC was 0.789.

Turning to `NCC1CCC(C(=O)O)CC1` (stereo not given), the Z-AUC is -0.142.

For the molecule `C#CCN(C)CC1=Cc2ccccc2Oc2ccccc21`, the Z-AUC is -0.09.

On to `CCN1CCN(c2ccc(Nc3cc(N(C)C(=O)Nc4c(Cl)c(OC)cc(OC)c4Cl)ncn3)cc2)CC1`, for which the Z-AUC is 0.0335.

Turning to `CCC(c1ccc(O)cc1)C(CC)c1ccc(O)cc1` (stereo not given), the Z-AUC is -0.679.

For the molecule `COc1ccc2nc3cc(Cl)ccc3c(Nc3cc(CN4CCCC4)c(O)c(CN4CCCC4)c3)c2n1`, the Z-AUC came to 1.29.

In the case of `COc1ccc(-c2oc3c(CC=C(C)C)c(O)cc(O)c3c(=O)c2O)cc1`, the Z-AUC came to 0.876.

Turning to `CCCCOCCOc1nc(-c2ccc(C(=O)O)c(F)c2)sc1C`, the Z-AUC worked out at 0.696.

For the molecule `Cc1ccccc1C(C(=O)NC1CCCCC1)N(C(=O)CNc1ccc(C#N)cc1)c1cccc(F)c1` (stereo not given), the Z-AUC is 0.0144.

For `Cc1csc(-c2nnc(Nc3ccc(Oc4ncccc4-c4ccnc(N)n4)cc3)c3ccccc23)c1`, the Z-AUC is -1.53.

`CCN(CCO)CCCOc1ccc2c(Nc3cc(CC(=O)Nc4cccc(F)c4)[nH]n3)ncnc2c1`: the Z-AUC is -1.66.

`Cc1cc(OCCCS(C)(=O)=O)cc(C)c1-c1cccc(COc2ccc3c(c2)OC[C@H]3CC(=O)O)c1`: the Z-AUC worked out at 0.794.

As for `Cc1nn(Cc2ccccc2Cl)c(C)c1CN(C)CC(O)COc1ccc(Cl)cc1` (stereo not given), the Z-AUC was 0.908.

Take `COc1nccc(-c2c(-c3ccc(F)cc3)ncn2C2CCC(O)CC2)n1` (stereo not given): the Z-AUC was determined as 1.21.

As to `Cc1cc2c(cc1C1(c3ccc(C(=O)O)cn3)CC1)C(C)(C)CCC2(C)C`, the Z-AUC worked out at 0.601.

As to `CN(C)c1ccc(-c2nc3ncc(Cl)c(N4CCN(CC(=O)Nc5nccs5)CC4)c3[nH]2)cc1`, the Z-AUC was -1.61.

`CCOC(=O)N1c2ccc(C(F)(F)F)cc2[C@@H](N(Cc2cc(C(F)(F)F)cc(C(F)(F)F)c2)C(=O)OC)C[C@H]1CC`: the Z-AUC was -0.682.

In the case of `Cc1cnc(CNC(=O)c2c(=O)c3ccc(N4CCCN(C)CC4)nc3n3c2sc2ccccc23)cn1`, the Z-AUC worked out at 0.0193.

`CCCCC(F)(F)[C@@]1(O)CC[C@H]2[C@H](CC(=O)[C@@H]2CCCCCCC(=O)O)O1`: the Z-AUC came out at 0.738.

With `COC(=O)N1CCN(Cc2cccc(NC(=O)Nc3ccc(C)nc3)c2F)CC1`, the Z-AUC is -0.622.
